Reference: PubChem BioAssay (NCI)
The panel holds about 79,000 compounds, 15% with a hit somewhere; the sample as a whole holds those more often. The source made the active and inactive calls. Cut-off read from the data, not from the text of the source: active = growth inhibition above about 70%; inactive = the rest.

Legend:
[1] = NCI Yeast Anticancer Drug Screen. Data for the rad52 strain (AID 147);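 note: 0% = growth of vehicle-treated control cultures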; settings: S. cerevisiae rad52 mutant growth inhibition, hits give high values
Summary of the method: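 Growth of repair-deficient yeast cells was compared between compound-treated and vehicle-treated cultures to give percent inhibition.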

[2] = NCI Yeast Anticancer Drug Screen. Data for the wt1 strain (AID 149);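 note: 0% = growth of vehicle-treated wt1 cultures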; settings: S. cerevisiae wt1 strain (SPY 50644) growth inhibition, hits give high values
Summary of the method: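 Compounds are added to wt1 yeast cultures. Growth is then measured. Inhibition is expressed relative to vehicle-treated controls.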

[3] = NCI Yeast Anticancer Drug Screen. Data for the rad50EPP+ strain (AID 151);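 note: 0% = growth of vehicle-treated control cultures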; settings: S. cerevisiae rad50 mutant strain, hits give high values
Summary of the method: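 Measured: growth inhibition of rad50EPP+ yeast. Reference: vehicle-treated controls. Screen uses strains with defined genetic alterations in DNA damage repair or cell cycle control.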

[4] = NCI Yeast Anticancer Drug Screen. Data for the rad50 strain (AID 155);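 note: 0% = growth of vehicle-only cultures of the same strain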; settings: S. cerevisiae rad50 strain growth inhibition, hits give high values
Summary of the method: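 Inhibition values express reduced yeast growth in compound-treated cultures relative to vehicle-treated controls.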

[5] = NCI Yeast Anticancer Drug Screen. Data for the mec2-1 strain (AID 157); settings: S. cerevisiae mec2-1 strain, hits give high values
Summary of the method: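 Compounds were applied to mec2-1 yeast cells. Their growth was then compared with that of vehicle-treated cultures to give growth inhibition.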

[6] = NCI Yeast Anticancer Drug Screen. Data for the rad14 strain (AID 159);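 note: 0% = growth of vehicle-treated control cultures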; settings: S. cerevisiae rad14 strain growth inhibition, hits give high values
Summary of the method: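 A mutant yeast strain defective in DNA damage repair is treated with compound; inhibition of its growth is scored against untreated, vehicle-exposed cultures.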

[7] = NCI Yeast Anticancer Drug Screen. Data for the sgs1 mgt1 strain (AID 161);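 note: 0% = growth of cultures given vehicle only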; settings: S. cerevisiae sgs1 mgt1 strain, hits give high values
Summary of the method: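 Growth of a repair-deficient yeast mutant was monitored after compound treatment and expressed as inhibition relative to vehicle-treated cultures.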

[8] = NCI Yeast Anticancer Drug Screen. Data for the cln2 rad14 strain (AID 165);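 note: 0% = growth equal to vehicle treated cultures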; settings: S. cerevisiae cln2 rad14 strain, hits give high values
Summary of the method: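 Strain: cln2 rad14 yeast, altered in cell cycle control and DNA damage repair. Read-out: growth inhibition vs vehicle.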

[9] = NCI Yeast Anticancer Drug Screen. Data for the bub3 strain (AID 167); settings: S. cerevisiae bub3 mutant strain, hits give high values
Summary of the method: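 Steps: expose the mutant yeast strain to compound; grow alongside vehicle-treated cultures; measure growth; express inhibition against the vehicle cultures.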

[10] = NCI Yeast Anticancer Drug Screen. Data for the wt2 strain (AID 169);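 note: 0% = growth of vehicle-treated yeast cultures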; settings: S. cerevisiae wt2 strain growth inhibition, hits give high values
Summary of the method: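 Growth of compound-treated yeast is measured and expressed as inhibition relative to vehicle-only controls.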

[11] = NCI Yeast Anticancer Drug Screen. Data for the mlh1 strain (AID 171);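 note: 0% = growth of vehicle-treated control cultures of the same strain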; settings: S. cerevisiae mlh1 strain growth inhibition, hits give high values
Summary of the method: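 Test agents were incubated with yeast bearing a defined DNA damage repair or cell cycle control alteration; values are growth inhibition normalised to vehicle-treated cultures.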

[12] = NCI Yeast Anticancer Drug Screen. Data for the sgs1 strain (AID 173);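 note: 0% = growth of vehicle-only control cultures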; settings: S. cerevisiae sgs1 mutant, hits give high values
Summary of the method: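 Strain with an altered DNA repair or cell cycle pathway exposed to compound. Growth then measured. Value = inhibition versus vehicle control.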

[13] = NCI Yeast Anticancer Drug Screen. Data for the mlh1 rad18 strain (AID 175); settings: S. cerevisiae mlh1 rad18 strain growth inhibition, hits give high values
Summary of the method: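 A repair-deficient yeast strain is exposed to test compound, and growth is scored relative to vehicle-treated controls.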

[14] = NCI Yeast Anticancer Drug Screen. Data for the rad18 strain (AID 177); settings: S. cerevisiae rad18 mutant growth inhibition, hits give high values
Summary of the method: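 DNA-repair-defective yeast; compound treatment; growth inhibition scored against vehicle.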

[15] = NCI Yeast Anticancer Drug Screen. Data for the CLN2oe strain (AID 163);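 note: 0% = growth of vehicle-only control cultures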; settings: S. cerevisiae CLN2oe strain, hits give high values
Summary of the method: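 Cells of an engineered yeast line with disturbed cell-cycle regulation are treated with compound. Inhibition of growth is then calculated relative to the vehicle-treated reference.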

[16] = at 5.0 µM (retest, dose inferred, filed as 0.5)
[17] = at 50.0 µM (retest, dose inferred, filed as 5.0)

Measured: growth inhibition

CC1CC[C@]2(C(=O)O)CCC3(C)C(=CC(=O)C4[C@@]5(C)CCC(=O)C(C)(C)C5CC[C@]43C)[C@@H]2[C@H]1C (stereo partly specified)
inactive: [1]; at 1.2 µM 29% | [1]; at 3.7 µM 43% | [2]; at 1.2 µM 9% | [2]; at 3.7 µM 20% | [3]; at 1.2 µM 9% | [3]; at 3.7 µM 21% | [3]; at 11.0 µM 28% | [3]; at 33.0 µM 18% | [3]; at 100.0 µM 30% | [4]; at 1.2 µM 20% | [4]; at 3.7 µM 46% | [4]; [16] 4% | [5]; at 1.2 µM -2% | [5]; at 3.7 µM 38% | [5]; [16] 26% | [6]; at 1.2 µM -19% | [6]; at 3.7 µM -13% | [7]; [16] 7% | [8]; [16] 65% | [9]; at 1.2 µM 12% | [9]; at 3.7 µM 29% | [9]; [16] 58% | [10]; at 1.2 µM 12% | [10]; at 3.7 µM 13% | [11]; at 1.2 µM 14% | [11]; at 3.7 µM 14% | [12]; at 1.2 µM 29% | [12]; at 3.7 µM 30% | [13]; [16] 35% | [14]; at 1.2 µM 15% | [14]; at 3.7 µM 34%
active: [1]; at 11.0 µM 91% | [1]; at 33.0 µM 98% | [1]; at 100.0 µM 97% | [2]; at 11.0 µM 93% | [2]; at 33.0 µM 98% | [2]; at 100.0 µM 97% | [4]; at 11.0 µM 92% | [4]; at 33.0 µM 98% | [4]; [17] 97% | [4]; at 50.0 µM 90.8% | [4]; at 100.0 µM 97% | [5]; at 11.0 µM 88% | [5]; at 33.0 µM 95% | [5]; [17] 97% | [5]; at 50.0 µM 91.5% | [5]; at 100.0 µM 95% | [6]; at 11.0 µM 77% | [6]; at 33.0 µM 95% | [6]; at 100.0 µM 96% | [7]; [17] 96% | [7]; at 50.0 µM 89.8% | [8]; [17] 98% | [8]; at 50.0 µM 90.7% | [9]; at 11.0 µM 88% | [9]; at 33.0 µM 96% | [9]; [17] 97% | [9]; at 50.0 µM 91.7% | [9]; at 100.0 µM 96% | [10]; at 11.0 µM 88% | [10]; at 33.0 µM 98% | [10]; at 100.0 µM 97% | [11]; at 11.0 µM 83% | [11]; at 33.0 µM 96% | [11]; at 100.0 µM 96% | [12]; at 11.0 µM 91% | [12]; at 33.0 µM 98% | [12]; at 100.0 µM 97% | [13]; [17] 97% | [13]; at 50.0 µM 90.7% | [14]; at 11.0 µM 93% | [14]; at 33.0 µM 97% | [14]; at 100.0 µM 97%

CCOC(=O)c1ccc(NC(=O)O/N=C(/Cl)C(C)C)cc1
inactive: [1]; at 1.2 µM -2% | [1]; at 3.7 µM 3% | [1]; at 11.0 µM 14% | [1]; at 33.0 µM 58% | [2]; at 1.2 µM -1% | [2]; at 3.7 µM -6% | [2]; at 11.0 µM -11% | [2]; at 33.0 µM -14% | [3]; at 1.2 µM 1% | [3]; at 3.7 µM 8% | [3]; at 11.0 µM 22% | [3]; at 33.0 µM 44% | [4]; at 1.2 µM -1% | [4]; at 3.7 µM 4% | [4]; [16] 5% | [4]; at 11.0 µM 7% | [4]; at 33.0 µM 48% | [4]; at 50.0 µM 55.4% | [5]; at 1.2 µM 1% | [5]; at 3.7 µM 1% | [5]; [16] -19% | [5]; at 11.0 µM 3% | [5]; at 33.0 µM 45% | [7]; [16] -12% | [15]; at 1.2 µM -2% | [15]; at 3.7 µM 2% | [15]; at 11.0 µM -5% | [15]; at 33.0 µM -22% | [8]; [16] 17% | [8]; at 50.0 µM 63.4% | [9]; at 1.2 µM 9% | [9]; at 3.7 µM 18% | [9]; [16] -7% | [9]; at 11.0 µM 28% | [9]; at 33.0 µM 55% | [10]; at 1.2 µM -4% | [10]; at 3.7 µM -8% | [10]; at 11.0 µM 10% | [11]; at 1.2 µM -6% | [11]; at 3.7 µM -4% | [11]; at 11.0 µM -4% | [12]; at 1.2 µM -3% | [12]; at 3.7 µM -4% | [12]; at 11.0 µM 28% | [13]; [16] -7% | [13]; at 50.0 µM 69.1% | [14]; at 1.2 µM -5% | [14]; at 3.7 µM -5% | [14]; at 11.0 µM -1% | [14]; at 33.0 µM 12%
active: [1]; at 100.0 µM 98% | [2]; at 100.0 µM 97% | [3]; at 100.0 µM 87% | [4]; [17] 92% | [4]; at 100.0 µM 98% | [5]; [17] 95% | [5]; at 50.0 µM 85.5% | [5]; at 100.0 µM 99% | [7]; [17] 98% | [7]; at 50.0 µM 81.8% | [15]; at 100.0 µM 97% | [8]; [17] 87% | [9]; [17] 97% | [9]; at 50.0 µM 76.6% | [9]; at 100.0 µM 98% | [10]; at 33.0 µM 91% | [10]; at 100.0 µM 99% | [11]; at 33.0 µM 84% | [11]; at 100.0 µM 99% | [12]; at 33.0 µM 93% | [12]; at 100.0 µM 99% | [13]; [17] 95% | [14]; at 100.0 µM 98%
